From the supplement of paper PMC6555819

Legend:
Assay in all cases: PBM binding z-score (relative to random genomic background probes); higher = stronger binding; sequences stand for … in GC…GCGATTGACAGCGTAGAATGAAGG
[1] = tested on: FXR:RXRa (NR concentration 270 nM, RXRa partner concentration 90 nM)
In short: (§1)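 For binding z-scores, the reference was random background probes on custom Agilent 4×180K protein-binding microarrays. These arrays were incubated 1 h with ligand-free nuclear receptor dimers in PBS pH 7.4, 2% milk, 0.02% Triton X-100, 1 mM DTT, 0.2 mg/mL BSA and 0.4 mg/ml salmon testes DNA. Fluorescence was scanned after antibody detection of each partner (one per run) and regression-normalized.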

[2] = tested on: LXRa:RXRa (NR concentration 270 nM, RXRa partner concentration 90 nM)
In short: as §1

[3] = tested on: LXRa homodimer (NR concentration 270 nM)
In short: as §1

[4] = tested on: LXRb:RXRa (NR concentration 270 nM, RXRa partner concentration 90 nM)
In short: as §1

[5] = tested on: LXRb homodimer (NR concentration 270 nM)
In short: as §1

[6] = tested on: PPARa:RXRa (NR concentration 270 nM, RXRa partner concentration 90 nM)
In short: as §1

[7] = tested on: PPARg:RXRa (NR concentration 180 nM, RXRa partner concentration 90 nM)
In short: as §1

[8] = tested on: PPARg:RXRa 270nM:90nM, anti-RXR (NR concentration 270 nM, RXRa partner concentration 90 nM)
In short: as §1

[9] = tested on: PPARg:RXRa 30nM:10nM, anti-RXR (NR concentration 30 nM, RXRa partner concentration 10 nM)
In short: as §1

[10] = tested on: PPARg:RXRa 90nM:30nM, anti-RXR (NR concentration 90 nM, RXRa partner concentration 30 nM)
In short: as §1

[11] = tested on: PPARg:RXRa DBDmut IVT, anti-RXR (DBD mutation: RXRa K156A/R161A, NR concentration 270 nM, RXRa partner concentration 90 nM)
In short: as §1

[12] = tested on: PPARg:RXRa IVT, anti-PPARg (NR concentration 270 nM, RXRa partner concentration 90 nM)
In short: as §1

[13] = tested on: PPARg DBDmut:RXRa IVT, anti-PPARg (DBD mutation: PPARg1 K132A/R137A, NR concentration 270 nM, RXRa partner concentration 90 nM)
In short: as §1

[14] = tested on: PPARg DBDmut IVT, anti-PPARg (DBD mutation: PPARg1 K132A/R137A, NR concentration 270 nM)
In short: as §1

[15] = tested on: PPARg homodimer (NR concentration 180 nM)
In short: as §1

[16] = tested on: PXR:RXRa (NR concentration 270 nM, RXRa partner concentration 90 nM)
In short: as §1

[17] = tested on: PXR homodimer (NR concentration 270 nM)
In short: as §1

[18] = tested on: RARa:RXR (NR concentration 270 nM, RXRa partner concentration 90 nM)
In short: as §1

[19] = tested on: RARa homodimer (NR concentration 270 nM)
In short: as §1

[20] = tested on: RARb:RXRa (NR concentration 270 nM, RXRa partner concentration 90 nM)
In short: as §1

| Sequence | PBM binding z-score [1] | PBM binding z-score [2] | PBM binding z-score [3] | PBM binding z-score [4] | PBM binding z-score [5] | PBM binding z-score [6] | PBM binding z-score [7] | PBM binding z-score [8] | PBM binding z-score [9] | PBM binding z-score [10] | PBM binding z-score [11] | PBM binding z-score [12] | PBM binding z-score [13] | PBM binding z-score [14] | PBM binding z-score [15] | PBM binding z-score [16] | PBM binding z-score [17] | PBM binding z-score [18] | PBM binding z-score [19] | PBM binding z-score [20] |
| --- | --- | --- | --- | --- | --- | --- | --- | --- | --- | --- | --- | --- | --- | --- | --- | --- | --- | --- | --- | --- |
| GCATATAGGTAATACAAGGTGAAAGACCGATTGT | 1.32 | 2.31 | 0.0608 | 0.571 | -0.236 | 1.46 | 1.65 | 1.57 | 0.368 | 0.978 | 3.84 | 3.44 | 0.445 | 0.718 | 0.0891 | 0.523 | -0.102 | 1.49 | 0.624 | 0.568 |
| TCTAGTTGGTCACGGAGGCCACACACGACGGGTA | 0.758 | 0.488 | -0.0408 | -0.0226 | -0.0385 | 1.02 | 1.19 | 1.94 | 3.1 | 2.46 | 2.18 | 2.47 | 0.779 | 0.634 | 0.778 | 0.694 | 0.425 | 0.748 | 0.249 | 2.16 |
| CCTCGTTGGTCAGGAGGTCACACACCGGATATGA | 3.4 | 3.49 | 1.96 | 3.4 | 0.47 | 4.22 | 2.29 | 2.99 | 0.71 | 2.06 | 0.408 | 2.72 | 0.14 | 0.13 | 3.05 | 4.26 | 0.821 | 4.73 | 1.57 | 3.75 |
| TGTCAAAGTTCAAAGGTAACGCAAGTATCCACAC | 7.39 | 6.39 | 4.52 | 4.83 | 1.75 | 6.18 | 9.31 | 8.11 | 5.51 | 7.89 | 0.302 | 4.95 | 0.987 | 0.888 | 3.82 | 6.07 | 4.47 | 7.09 | 1.84 | 5.19 |
| GGAACGAGGGAAAGTTGATAGCAGAGTTTGATGG | -0.31 | -0.575 | -0.354 | -0.799 | -0.711 | -0.252 | 0.626 | 0.9 | 0.276 | 0.845 | 0.0988 | -0.37 | -0.287 | -0.305 | 0.398 | -0.176 | 0.056 | -0.338 | -0.00431 | -0.247 |
| CCAGACATGTGAGAAGGTAACTCAGCCTCGATTA | -0.141 | 0.0863 | 0.298 | -0.057 | 0.106 | -0.106 | 0.462 | -0.748 | -0.305 | -0.419 | 0.325 | -0.238 | 0.124 | 0.154 | 0.72 | -0.0196 | 0.307 | 0.384 | 1.03 | -0.14 |
| GAAACGAGGGCATTCGAGTTGATAGCATGGCGAT | 1.71 | 2.15 | -0.383 | 0.442 | -0.542 | 2.05 | 1.35 | 1.32 | 0.0683 | 0.829 | 4.26 | 3.42 | 0.513 | 0.0284 | -0.429 | 3.68 | 1.26 | 0.561 | 0.0115 | 1.85 |
| CCTACTGGGCCATTCGGAGGTCATTGATCATATG | 1.8 | 2.8 | 4.71 | 2.59 | -0.128 | 3.01 | 1.38 | 2.45 | 0.304 | 1.27 | 4.18 | 3.88 | -0.0532 | -0.182 | 1.81 | 3.79 | 2.38 | 3.45 | -0.323 | 2.54 |
| TCTCGGAGGACACGATAGGTCAGAGCTCGACATC | 1.07 | 1.92 | 0.208 | 0.643 | -0.585 | 1.5 | 0.595 | 1.43 | 2.09 | 1.52 | 1.4 | 0.606 | -0.736 | -0.55 | 0.932 | 0.843 | -0.337 | 1.59 | -0.7 | 2.66 |
| CTAACTAGGTCAAGAGGTCAAAGTCCGCTTCCCG | 6.96 | 6.46 | 6.71 | 5.78 | 2.03 | 6.55 | 10.3 | 8.4 | 7.88 | 8.64 | 8.74 | 8.7 | 3.27 | 2.76 | 5.39 | 6.07 | 2.21 | 7.15 | 1.67 | 5.5 |
| CGTCAAACTTCAAGGTAACGTAACAGAAAGCAGC | 0.471 | 0.1 | 0.0122 | 0.289 | 0.209 | 0.32 | 0.645 | 0.119 | 0.337 | 0.21 | 0.101 | 0.749 | 0.373 | 0.926 | 0.291 | 0.178 | 0.193 | 0.544 | -0.134 | 0.507 |
| ACAGACAGGTGATGAAGGTACCTCAGGCTATCAT | -0.309 | -0.187 | -0.266 | -0.411 | -0.507 | -0.132 | 0.682 | -0.0814 | 0.3 | -0.00206 | -0.0914 | 0.0194 | 0.29 | 0.042 | -0.0635 | -0.279 | 0.235 | 0.00944 | -0.363 | -0.00921 |
| ACAACGAGGGCAATGAGTTGATAGCACGGGTGGC | 0.234 | 0.0424 | -0.326 | -0.109 | -0.343 | 0.835 | 1.33 | 0.403 | -0.00945 | 0.211 | 2.73 | 2.02 | 0.439 | 0.354 | 0.382 | 1.76 | 4.64 | 0.401 | -0.285 | 2.15 |
| ATATGTAGGTTAGCTGGGGTCATTAAGACTAGGC | 4.6 | 5.39 | 2.55 | 4.58 | 1.38 | 5.13 | 5.69 | 4.89 | 2.49 | 4.2 | 7.01 | 6.64 | 3.24 | 2.7 | 2.8 | 5.91 | 3.46 | 5.15 | 1.22 | 3 |
